Assay outcomes: PubChem BioAssay, National Center for Advancing Translational Sciences (NCATS)
RXFP1 ag: activates the human relaxin receptor RXFP1; AID 2676; Q9HBX9; actives 0.3% (n = 370,000); HEK293T-RXFP1 cAMP TR-FRET, 30 min; response scale: percent of porcine relaxin response, buffer zero; Potency, µM (doses to about 57.5 µM), inactives show at the highest dose activation, usual class: activators; active = well fitted activation curve with a large enough effect; inconclusive = small, poorly fitted or top-dose-only effect; note: potency is the fitted concentration of half-maximal effect; % is set by controls: 0 for no effect and ±100 for the full control effect; nearly all actives have a fitted effect of over 60% in size
Target sequence (Q9HBX9 whole entry, looked up): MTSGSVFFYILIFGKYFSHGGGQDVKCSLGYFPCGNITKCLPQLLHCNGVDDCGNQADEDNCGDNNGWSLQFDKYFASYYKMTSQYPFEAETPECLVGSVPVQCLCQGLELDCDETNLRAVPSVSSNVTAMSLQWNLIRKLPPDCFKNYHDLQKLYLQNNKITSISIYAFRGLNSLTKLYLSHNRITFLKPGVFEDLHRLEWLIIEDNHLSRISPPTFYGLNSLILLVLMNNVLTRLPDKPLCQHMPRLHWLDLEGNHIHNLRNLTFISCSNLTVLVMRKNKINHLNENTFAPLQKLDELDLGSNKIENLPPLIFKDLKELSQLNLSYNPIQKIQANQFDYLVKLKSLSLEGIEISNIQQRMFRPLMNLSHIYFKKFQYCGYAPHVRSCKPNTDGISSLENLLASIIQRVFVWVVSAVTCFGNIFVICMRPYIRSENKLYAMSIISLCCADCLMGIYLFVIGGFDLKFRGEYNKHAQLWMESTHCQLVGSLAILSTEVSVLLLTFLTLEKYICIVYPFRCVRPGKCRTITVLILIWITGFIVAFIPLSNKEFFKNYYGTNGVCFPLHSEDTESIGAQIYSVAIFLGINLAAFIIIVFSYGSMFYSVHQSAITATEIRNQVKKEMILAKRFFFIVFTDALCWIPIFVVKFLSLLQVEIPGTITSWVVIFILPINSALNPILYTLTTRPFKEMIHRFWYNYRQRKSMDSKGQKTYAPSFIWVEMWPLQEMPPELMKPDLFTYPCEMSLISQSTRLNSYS
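HEK293T cells stably expressing RXFP1 were pretreated with the PDE4 inhibitor Ro 20174, exposed to compounds for 30 min at 37C, lysed, and cAMP was read by TR-FRET. Data normalized to buffer (basal) and 29 nM porcine relaxin (100%).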
gsp agonist: agonists of gsp mutant (McCune-Albright syndrome); gsp mutant cells, cAMP HTRF, 30 min; Potency, µM (highest dose often 76.9 µM), inactives show at the highest dose activation (cAMP increase), usual class: activators; actives 0.13% (n = 340,000); AID 624287; active = well fitted activation curve with a large enough effect; inconclusive = small, poorly fitted or top-dose-only effect, or another doubt; inactive = no such curve, though single readings can be large or run the other way; cell line not stated here;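 note: phosphodiesterase inhibitor Ro 20-1724 added with compounds to block cAMP breakdown; potency is the fitted concentration of half-maximal effect; nearly all actives have a fitted effect of over 60% in size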
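Cells in DMEM/10% FBS with G418 were pretreated with compounds in DMSO plus […] (300 uM stock) for 30 min at 37C. cAMP was measured by HTRF (cAMP-d2 plus anti-cAMP antibody-K) after 30 min at room temperature.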
gsp antagonist: antagonists of gsp mutant (McCune-Albright syndrome); gsp-mutant cells, cAMP HTRF, 30 min; Potency, µM (series often up to 76.9 µM), without a hit: top-dose activity change, negative = inhibition, hits mostly inhibitors; actives 0.4% (n = 340,000); AID 624288; calls by dose curve; cell line not stated here;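 note: intracellular cAMP measured with PDE inhibitor Ro 20-1724 present during compound exposure; potency is the fitted concentration of half-maximal effect; % is set by controls: 0 for no effect and ±100 for the full control effect; nearly all actives have a fitted effect of over 65% in size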
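Cells in G418 medium, seeded 16-24 h, 37C; buffer exchange to DPBS + 1 mM CaCl2, 0.5 mM MgCl2, 0.05% BSA; cpds in DMSO + […] (300 uM stock), 30 min 37C; HTRF cAMP detection.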
RXFP1 antagonist: blocks the human relaxin receptor RXFP1 | Q9HBX9 | HEK293-RXFP1, relaxin-stimulated cAMP HTRF, 30 min; active compounds read low | activity change, negative = inhibition, % at 57.5 µM | actives 0.59% (n = 350,000);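 active = activity change of -60% or lower, but not beyond a set lower limit; inconclusive = change between -60% and -40%, or beyond the set limit; inactive = change above -40%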; note: % is set by controls: 0 for no effect and ±100 for the full control effect
Starred values were filed as active, the others as inactive; [ ] = remark or other dose. Rows were chosen to be rich in hits. Some 0.9% of all compounds tested hit in one or more screens of this group.

Brc1ccc(CSc2ncn[nH]2)cc1 was read as RXFP1 ag 0%, gsp agonist -2%, gsp antagonist 32µM* and RXFP1 antagonist 6.
For Cc1cccc(CNc2ncnc3ccc(-c4ccc5c(ccn5C)c4)cc23)c1 the results were RXFP1 ag 4%.
`CN(C)CC(CCC(CN(C)C)C(=O)c1ccccc1)C(=O)c1ccccc1` (centres undefined) gave RXFP1 ag 1%, gsp agonist -1%[15.4 µM], gsp antagonist 27% and RXFP1 antagonist -76*.
`CCCOc1ccc(C(=O)Nc2ccc3oc(-c4ccc(N(C)C)cc4)nc3c2)cc1` gave RXFP1 ag 3.2µM* and RXFP1 antagonist 5.
`CC(=O)N1CCc2c(sc3c2c(=O)n(-c2ccc(C)cc2)c(=O)n3CC(=O)Nc2ccccc2)C1` gave RXFP1 ag 4%.
For O=C(Nc1nc(-c2cc(F)ccc2F)cs1)c1cccc(N2C(=O)CCC2=O)c1 the results were RXFP1 ag -1%, gsp agonist -6%, gsp antagonist 40µM* and RXFP1 antagonist -40.
For COc1ccc(S(=O)(=O)N(CC(=O)NCc2cccnc2)Cc2ccccc2)cc1 the results were RXFP1 ag 0%, gsp agonist 1%[15.4 µM], gsp antagonist 11µM* and RXFP1 antagonist -3.
CCCc1cc(=O)n2[nH]c(NC(=O)c3ccc(C(C)(C)C)cc3)nc2n1 was read as RXFP1 ag 1% and RXFP1 antagonist -25.
Screening O=C(/C=C/c1ccccc1Cl)c1ccccc(=O)c1O returned RXFP1 ag 5%, gsp agonist -58%, gsp antagonist 4% and RXFP1 antagonist -79*.
Screening Cc1cccc(-n2c(-c3ccco3)n[nH]c2=S)c1 returned RXFP1 ag 30%, gsp agonist 6.3µM*, gsp antagonist 15% and RXFP1 antagonist 9.
Screening O=C(COC(=O)C1CCN(c2ccc(C(F)(F)F)cn2)CC1)Nc1ncc(Cl)cc1Cl returned RXFP1 ag 0%, gsp agonist -43%, gsp antagonist 8% and RXFP1 antagonist 2.
C[C@@H](O)[C@H]1C(=O)N2C(C(=O)O)=C([C@H]3CCCO3)S[C@H]12 was read as RXFP1 antagonist -4.
Screening O=C1Nc2ccc(S(=O)(=O)Nc3ccccc3O)c3cccc1c23 returned RXFP1 ag -1% and RXFP1 antagonist -5.
`CCN(CC)c1cc(C)c2cc(NC(=O)c3ccc(OC)c(OC)c3)ccc2n1` gave RXFP1 ag 4%.
For CCOC(=O)C(=CNc1cc(C)ccc1C)C(=O)OCC the results were RXFP1 ag 1%, gsp agonist 0%, gsp antagonist 35µM* and RXFP1 antagonist -9.
For Cn1c(O)c(/C=N/NC(=O)c2cc3ccccc3cc2O)c2ccccc21 the results were RXFP1 ag 5%, gsp agonist -8%[15.4 µM], gsp antagonist 35µM* and RXFP1 antagonist inconclusive.
Cn1cnnc1Sc1nc2c(c(=O)n(C)c(=O)n2C)n1C was read as gsp agonist 22µM*, gsp antagonist 10% and RXFP1 antagonist 4.
For CCOC(=O)c1cccc(NC(=O)c2cc3sccc3n2C)c1 the results were RXFP1 ag 0%, gsp agonist -2%, gsp antagonist 35µM* and RXFP1 antagonist -5.
For COc1ccc(Br)cc1CN(C)CC(=O)NCc1ccc(F)cc1 the results were RXFP1 ag 0%, gsp agonist -12%[15.4 µM], gsp antagonist 1% and RXFP1 antagonist -16.
For CCC1SC(=Nc2cccc(C)c2)NC1=O (centres undefined) the results were RXFP1 ag 0%, gsp agonist -30%, gsp antagonist 3% and RXFP1 antagonist -6.
For CCN1/C(=C/C(C)=C/c2sc3ccccc3[n+]2CC)Sc2ccccc21 the results were RXFP1 ag 5%, gsp agonist -93%, gsp antagonist 35µM* and RXFP1 antagonist -119*.
